Data as given in paper PMC4336329 (PLoS ONE, 2015).
Hit rate of the full screen: of about 310,000 compounds, about 14,000 (4.5%) showed an effect of 50% or more. The effect is printed as a negative number. Many of the other results were omitted from the sample, so strong results are more common in it than they were.

Target: human ether-à-go-go-related gene (hERG) potassium channel (human, UniProt Q12809)
Test: primary screen, population patch clamp on CHO cells stably expressing hERG; higher = less effect of the substance
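Further: peak tail current of the secondary pulse compared with the same well before compound.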

Chain of human ether-à-go-go-related gene (hERG) potassium channel (Q12809 whole entry, looked up): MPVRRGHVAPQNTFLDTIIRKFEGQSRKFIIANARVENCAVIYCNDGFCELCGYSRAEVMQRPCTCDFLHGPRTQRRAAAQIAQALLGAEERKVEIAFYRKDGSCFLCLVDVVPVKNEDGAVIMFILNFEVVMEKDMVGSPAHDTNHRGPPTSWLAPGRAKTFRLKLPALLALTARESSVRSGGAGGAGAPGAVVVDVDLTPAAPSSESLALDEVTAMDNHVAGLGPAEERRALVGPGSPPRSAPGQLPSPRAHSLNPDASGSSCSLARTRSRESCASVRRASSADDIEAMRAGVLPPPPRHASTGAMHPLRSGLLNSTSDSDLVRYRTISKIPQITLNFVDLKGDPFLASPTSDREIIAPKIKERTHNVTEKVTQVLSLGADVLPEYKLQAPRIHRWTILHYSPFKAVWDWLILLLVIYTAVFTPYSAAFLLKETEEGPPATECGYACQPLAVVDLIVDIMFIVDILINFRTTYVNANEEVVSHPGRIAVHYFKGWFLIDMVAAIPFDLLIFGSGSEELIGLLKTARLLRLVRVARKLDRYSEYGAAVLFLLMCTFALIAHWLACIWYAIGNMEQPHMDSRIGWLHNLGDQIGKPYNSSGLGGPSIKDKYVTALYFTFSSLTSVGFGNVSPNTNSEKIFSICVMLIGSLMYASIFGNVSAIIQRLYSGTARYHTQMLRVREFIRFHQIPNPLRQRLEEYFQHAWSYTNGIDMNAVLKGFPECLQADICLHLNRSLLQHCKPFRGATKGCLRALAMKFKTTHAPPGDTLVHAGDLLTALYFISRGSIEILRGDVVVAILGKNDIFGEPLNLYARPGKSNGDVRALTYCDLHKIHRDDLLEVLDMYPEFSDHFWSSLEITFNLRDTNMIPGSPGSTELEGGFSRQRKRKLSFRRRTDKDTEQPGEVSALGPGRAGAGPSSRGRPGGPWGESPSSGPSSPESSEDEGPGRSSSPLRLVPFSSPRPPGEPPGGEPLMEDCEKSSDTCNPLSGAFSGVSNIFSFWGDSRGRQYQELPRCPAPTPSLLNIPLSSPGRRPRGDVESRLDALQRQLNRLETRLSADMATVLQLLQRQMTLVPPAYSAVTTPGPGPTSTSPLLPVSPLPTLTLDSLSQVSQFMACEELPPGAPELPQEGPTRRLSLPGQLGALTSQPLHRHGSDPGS

Going from `N#Cc1c(NC(=O)CSc2nc(-c3ccco3)cc(C(F)(F)F)n2)sc2c1CCCC2` to `N#Cc1cnn2c(C(F)(F)F)c3c(nc12)CCCC3`, the “hERG current change (%, negative = inhibition) at 10uM” value falls from 12.3% to -5.18%.

First: Cc1ccc(/C=N/Nc2nc(C(C)(C)C)cs2)o1.Cl
Second: COc1ccc(/C=N/Nc2nc3ccccc3o2)cc1OC
The “hERG current change (%, negative = inhibition) at 10uM” value of the first is lower: -22.5% for the first, 13.3% for the second.

Compared with `CC(=O)Nc1cccc(NC(=O)COc2ccc3c(c2)OCO3)c1`, `CCn1cc(S(=O)(=O)CC(=O)Nc2ccc3c(c2)OCCO3)c2ccccc21` is lower in “hERG current change (%, negative = inhibition) at 10uM” value: 4.48% for the first, -13.1% for the second.

Compared with `O=C(O)c1ccc(Br)cn1`, `CC(NC(=O)C(=O)NCc1cccs1)c1ccccc1` (stereo not shown) is higher in “hERG current change (%, negative = inhibition) at 10uM” value: 9.73% for the first, 16.9% for the second.

First: O=C(O)c1ccc([N+](=O)[O-])c(CS(=O)(=O)c2ccc(Cl)cc2)c1
Second: CC(=O)c1ccn(S(=O)(=O)c2ccc(Cl)cc2)c1
The “hERG current change (%, negative = inhibition) at 10uM” value of the first is higher: 6.82% for the first, 6.57% for the second.

Compared with `Cc1nc2c(C#N)cnn2c2c1CCN(Cc1ccccc1)N2C`, `Cc1nc2c(C#N)cnn2c2c1CCNN2C` is higher in “hERG current change (%, negative = inhibition) at 10uM” value: -58% for the first, -1.38% for the second.

Going from `COC(CN1CCc2c(C)nc3c(C#N)cnn3c21)OC` to `COC(=O)C(C(C)C)N1CCc2c(C)nc3c(C#N)cnn3c21` (stereo not shown), the “hERG current change (%, negative = inhibition) at 10uM” value rises from 5.84% to 13.9%.

Compared with `Cc1nc2c(C#N)cnn2c2c1CCN2CC1CCCO1` (stereo not shown), `Cc1cc(C)nc(SCC(=O)Nc2ccc(S(=O)(=O)N3CCCCC3)cc2)n1` is lower in “hERG current change (%, negative = inhibition) at 10uM” value: -51.7% for the first, -61.3% for the second.

Going from `Cc1cc(=O)n2c3ccccc3n(C)c2n1` to `CCc1ccccc1NC(=O)c1ccc(-c2csc(C)n2)cc1`, the “hERG current change (%, negative = inhibition) at 10uM” value falls from 9.7% to -12.4%.

Compared with `O=C(NC1CCCCC1)N1CCN(c2ccccc2)CC1`, `O=C(NC1CCCCC1)N1CCN(c2ccc(Cl)cc2)CC1` is lower in “hERG current change (%, negative = inhibition) at 10uM” value: -0.0694% for the first, -27.8% for the second.

Compared with `S=C(NC1CC1)N1CCN(c2ccc(Cl)cc2)CC1`, `S=C(NC1CCCC1)N1CCN(c2ccc(Cl)cc2)CC1` is lower in “hERG current change (%, negative = inhibition) at 10uM” value: 1.76% for the first, -13.6% for the second.

Going from `O=C(NC1CCCCC1)N1CCN(c2ccc([N+](=O)[O-])cc2)CC1` to `O=[N+]([O-])c1ccc(N2CCN(C(=S)NC3CCCCC3)CC2)cc1`, the “hERG current change (%, negative = inhibition) at 10uM” value rises from -92.4% to -53%.

Going from `COc1ccc([C@H]2CC(=O)C=C(c3cccc4c3Oc3ccccc3S4)C2)cc1` to `CCN(CC(=O)Nc1c(F)cccc1F)C(=O)c1ccc(N2C(=O)c3ccccc3C2=O)cc1`, the “hERG current change (%, negative = inhibition) at 10uM” value rises from -28.4% to 1.38%.

Going from `Cc1ccc(CNC(=O)CC(C)S(=O)(=O)c2ccc3c(c2)NC(=O)CO3)cc1` (stereo not shown) to `COc1cccc(CNC(=O)CN2C(=O)COc3ccc(S(=O)(=O)N4CCCCCC4)cc32)c1`, the “hERG current change (%, negative = inhibition) at 10uM” value rises from -22.1% to 24.8%.

Compared with `CC1(C)CC(=O)C([N+](=O)[O-])=C(NCCCC(=O)O)C1.O`, `Cc1ccc(C)c(S(=O)(=O)N2CCN(CC(=O)Nc3ccc([N+](=O)[O-])cc3)CC2)c1` is lower in “hERG current change (%, negative = inhibition) at 10uM” value: 15% for the first, -40.7% for the second.

Compared with `Cc1ccc(-n2c(C)cc(C(=O)COC(=O)C3=NNC(=O)CC3)c2C)cc1`, `Cc1cc(C(=O)COC(=O)C2=NNC(=O)CC2)c(C)n1-c1ccc(OC(F)F)cc1` is lower in “hERG current change (%, negative = inhibition) at 10uM” value: -42.3% for the first, -48.4% for the second.

Compared with `Cc1cc(C(=O)C(C)OC(=O)C2=NNC(=O)CC2)c(C)n1-c1ccc(OC(F)F)cc1` (stereo not shown), `COC(=O)c1cnc(Oc2ccc(NC(=O)NC(=O)c3c(OC)cccc3OC)cc2)cc1C(F)(F)F` is higher in “hERG current change (%, negative = inhibition) at 10uM” value: -73.3% for the first, -14.1% for the second.

Going from `COc1cc(C(=O)NCC(c2ccco2)N2CCCC2)ccc1OCc1c(C)noc1C` (stereo not shown) to `Cc1noc(C)c1COc1cccc(C(=O)Nc2ccccc2)c1`, the “hERG current change (%, negative = inhibition) at 10uM” value rises from -21.1% to -7.11%.

Compared with `O=C(Nc1cccc2ncccc12)c1ccc(-c2ccc(Cl)cc2Cl)o1`, `Cc1cccc(N=Nc2ccc(O)c3ncccc23)c1` is lower in “hERG current change (%, negative = inhibition) at 10uM” value: -7.06% for the first, -8.51% for the second.

Compared with `CS(=O)(=O)N(CC(=O)Nc1ccc(S(=O)(=O)N2CCOCC2)cc1)c1cccc(F)c1`, `Cc1ccc(S(=O)(=O)N2CCN(CC(=O)Nc3ccc(N4CCOCC4)cc3)CC2)cc1C` is lower in “hERG current change (%, negative = inhibition) at 10uM” value: -9.72% for the first, -11.5% for the second.

Compared with `Cc1ccc(OCCNC(=O)CCC(=O)N2CCOCC2)cc1`, `CN(CC(=O)NCCCN1CCOCC1)S(=O)(=O)c1ccc(F)cc1` is lower in “hERG current change (%, negative = inhibition) at 10uM” value: 15.9% for the first, 15.4% for the second.

Going from `Cc1ccc(S(=O)(=O)N2CCN(CC(=O)Nc3ccc([N+](=O)[O-])cc3)CC2)cc1C` to `O=C(CN1CCN(S(=O)(=O)c2ccccc2)CC1)Nc1ccc([N+](=O)[O-])cc1`, the “hERG current change (%, negative = inhibition) at 10uM” value rises from -76.9% to -73.4%.

First: O=C(CN1CCN(S(=O)(=O)c2ccccc2)CC1)Nc1ccc(Cl)c(Cl)c1
Second: O=C(CN1CCN(S(=O)(=O)c2ccccc2)CC1)Nc1ccc(Cl)c([N+](=O)[O-])c1
The “hERG current change (%, negative = inhibition) at 10uM” value of the first is higher: -16% for the first, -65% for the second.

First: CC1CCN(S(=O)(=O)c2ccc(NC(=O)CN3CCN(C)CC3)cc2)CC1
Second: CC1CCN(CC(=O)Nc2ccc(S(=O)(=O)N3CCC(C)CC3)cc2)CC1.Cl
The “hERG current change (%, negative = inhibition) at 10uM” value of the first is higher: -16% for the first, -42.8% for the second.

Compared with `NS(=O)(=O)c1ccc(NC(=O)CN2CCCC2)cc1`, `CC1CC(C)CN(CC(=O)Nc2ccc(S(N)(=O)=O)cc2)C1` (stereo not shown) is higher in “hERG current change (%, negative = inhibition) at 10uM” value: 3.7% for the first, 13.7% for the second.

Going from `CC1CN(CC(=O)Nc2ccc(S(N)(=O)=O)cc2)CC(C)O1` (stereo not shown) to `CC1CCCN(CC(=O)Nc2ccc(S(=O)(=O)N3CCCC3)cc2)C1` (stereo not shown), the “hERG current change (%, negative = inhibition) at 10uM” value rises from -52% to 1.82%.

Compared with `Cc1ccc(S(=O)(=O)N2CCN(CC(=O)N/N=C\c3ccc(Cl)c([N+](=O)[O-])c3)CC2)cc1`, `Cc1cc(C)c(C)c(S(=O)(=O)N2CCN(CC(=O)Nc3ccc([N+](=O)[O-])cc3)CC2)c1C` is higher in “hERG current change (%, negative = inhibition) at 10uM” value: -30.8% for the first, 15.4% for the second.

Going from `CC1CCN(S(=O)(=O)c2ccc(NC(=O)CN3CCN(c4ccccc4)CC3)cc2)CC1` to `CC1CCCN(CC(=O)Nc2ccc(S(=O)(=O)N3CCCCC3)cc2)C1` (stereo not shown), the “hERG current change (%, negative = inhibition) at 10uM” value rises from -58.2% to -15.7%.

Compared with `Cc1ccccc1S(=O)(=O)Cc1ccc(C(=O)NCCCN2CCCC(C)C2)o1` (stereo not shown), `CC1CCCN(CC(=O)Nc2ccc(S(=O)(=O)N3CCCCCC3)cc2)C1` (stereo not shown) is lower in “hERG current change (%, negative = inhibition) at 10uM” value: -21.1% for the first, -66.8% for the second.

Going from `COc1cccc(C(=O)OCn2nnc3ccccc3c2=O)c1` to `CCOC(=O)C1=C(C)N(c2ccccc2)C(=O)/C1=C\c1cccs1`, the “hERG current change (%, negative = inhibition) at 10uM” value rises from 0.671% to 18.1%.

Compared with `COc1cccc(-n2c(Cc3cc(=O)[nH]c(=O)[nH]3)nnc2SCc2cccc(C(F)(F)F)c2)c1`, `CCCN(CC(=O)Nc1ccccc1OC)C(=O)c1cc(-c2cccs2)nn1-c1ccccc1` is lower in “hERG current change (%, negative = inhibition) at 10uM” value: 15.8% for the first, -9.02% for the second.

First: NC(N)=NCCCC(NC(=O)c1ccccc1)C(=O)Nc1ccc2ccccc2c1 (stereo not shown)
Second: COc1cc(C(=O)OCC(=O)NC(C)CCc2ccccc2)cc(OC)c1OC (stereo not shown)
The “hERG current change (%, negative = inhibition) at 10uM” value of the first is higher: 12.5% for the first, 9.14% for the second.

Compared with `COCC(C)N=C1NN=C(c2cc(C)n(Cc3ccccc3Cl)c2C)CS1` (stereo not shown), `CCOC(=O)C1=C(C)NC(C)=C(C(=O)OCC)C1c1cn(-c2ccccc2)nc1-c1ccco1` is higher in “hERG current change (%, negative = inhibition) at 10uM” value: -9.9% for the first, -1.05% for the second.

Compared with `O=C(CSc1ncccn1)Nc1ccc(S(=O)(=O)N2CCCCC2)cc1`, `Cc1cc(=O)[nH]c(SCC(=O)Nc2ccc(S(=O)(=O)N3CCCCC3)cc2)n1` is higher in “hERG current change (%, negative = inhibition) at 10uM” value: -12.9% for the first, -6.37% for the second.

First: O=[N+]([O-])c1ccc(NC(=S)N2CCN(S(=O)(=O)c3ccccc3)CC2)cc1
Second: Cc1cccc(CSc2ccc(S(=O)(=O)N3CCCC3)cn2)c1
The “hERG current change (%, negative = inhibition) at 10uM” value of the first is lower: -24.6% for the first, 5.24% for the second.

First: Cc1oc2ccccc2c1CNC(=O)N(C)C
Second: Cc1ccc(CNC(=O)c2cc3c(=O)n4ccccc4nc3n(Cc3ccco3)c2=N)cc1
The “hERG current change (%, negative = inhibition) at 10uM” value of the first is higher: 14.2% for the first, -75.5% for the second.

Compared with `CC(=O)c1ccc(N2CCN(C(=O)COc3ccc4c(c3)CCC4)CC2)cc1`, `CCC(=O)N1CCN(CCN=CC2=C(O)CC(c3cccs3)CC2=O)CC1` (stereo not shown) is higher in “hERG current change (%, negative = inhibition) at 10uM” value: -34% for the first, -9.43% for the second.

Compared with `Cc1ccc(SCc2cn3cccnc3n2)cc1`, `Cc1ccc(S(=O)(=O)c2cc3c(=O)n4ccccc4nc3n(Cc3ccco3)c2=N)cc1` is lower in “hERG current change (%, negative = inhibition) at 10uM” value: 11.1% for the first, -11.2% for the second.

Going from `Cc1ccc(Cn2c(=N)c(C(=O)NCc3ccco3)cc3c(=O)n4ccccc4nc32)cc1` to `Cc1ccc(Cn2c(=O)n(-c3ccccc3)c(=O)c3ccc(C(=O)NCc4ccco4)cc32)cc1`, the “hERG current change (%, negative = inhibition) at 10uM” value rises from -79.8% to -10.1%.

Compared with `Cc1ccc(S(=O)(=O)c2cc3c(=O)n4ccccc4nc3n(Cc3ccco3)c2=N)cc1C`, `COc1cc(-c2cc(-c3ccc(O)cc3)nc(N)c2C#N)ccc1O` is higher in “hERG current change (%, negative = inhibition) at 10uM” value: -4.4% for the first, 18.5% for the second.

Compared with `CC(C)C(=O)N1CCN(CCN=CC2=C(O)CC(c3ccco3)CC2=O)CC1` (stereo not shown), `CC(=O)N1CCN(CCN=CC2=C(O)CC(c3ccco3)CC2=O)CC1` (stereo not shown) is higher in “hERG current change (%, negative = inhibition) at 10uM” value: 0.717% for the first, 1.17% for the second.

Going from `CCCCCC(=O)N1CCN(CCN=CC2=C(O)CC(c3ccco3)CC2=O)CC1` (stereo not shown) to `CCCCCC(=O)N1CCN(CCN=CC2=C(O)CC(c3cccs3)CC2=O)CC1` (stereo not shown), the “hERG current change (%, negative = inhibition) at 10uM” value falls from -76.2% to -106%.

`CC(=O)N1CCN(CCN=CC2=C(O)CC(c3cccs3)CC2=O)CC1` (stereo not shown) was tested, and the “hERG current change (%, negative = inhibition) at 10uM” value was 8.53%.
